Screening data deposited in PubChem by National Center for Advancing Translational Sciences (NCATS).
Hits are enriched below; roughly 18% of the tested compounds scored in any of these assays.
IL1B secr inh – inhibitors of inflammasome signaling (IL-1 beta secretion). THP-1 LPS/ATP IL-1B secretion, AlphaLISA, 16 h; active compounds read low. activity change, % at 57.5 µM. 360,000 tested, 4.7% active. AID 743279; in the data active = activity change below about -50%; inconclusive = mostly about -30% to -49%; note: % is set by controls: 0 for no effect and ±100 for the full control effect
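THP-1 cells pretreated 1 hr with compounds (up to 57.5 uM final), then stimulated with LPS (250 ng/mL final) plus ATP (1.25 mM final); secreted IL-1B measured by AlphaLISA after 16 hr, decreased signal indicating inhibition.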
TGFb SMAD3 inh – TGF-b pathway inhibition; 410,000 tested, 1.2% active; Potency, µM (highest dose often 46.1 µM), inactives show top-dose activity, negative = inhibition, hits mostly inhibitors; HepG2 CAGA-GFP TGF-b/SMAD3 reporter, GFP fluorescence, 18 h; TGF-beta stimulated, 500 pg/mL final; AID 588855; note: potency is the fitted concentration of half-maximal effect; % is set by controls: 0 for no effect and ±100 for the full control effect; nearly all actives have a fitted effect of over 65% in size
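GFP signal (ex488/em500-530) from TGF-beta-stimulated HEPG2 CAGA-GFP cells, 500 pg/mL final, 18 h at 37 degrees C in DMEM plus 1% FBS, normalized to unstimulated and DMSO-stimulated controls.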
TDP1 inh – TDP1 (human) enzyme inhibition; Potency, µM (doses to about 130 µM), without a hit: at the highest dose activity change, negative = inhibition, hits mostly inhibitors; recombinant TDP1, AlphaScreen DNA substrate cleavage; Q9NUW8; 350,000 tested, 0.28% active; AID 485290; note: potency is the fitted concentration of half-maximal effect; % is set by controls: 0 for no effect and ±100 for the full control effect; nearly all actives have a fitted effect of over 40% in size
Target sequence (Q9NUW8 whole entry, looked up): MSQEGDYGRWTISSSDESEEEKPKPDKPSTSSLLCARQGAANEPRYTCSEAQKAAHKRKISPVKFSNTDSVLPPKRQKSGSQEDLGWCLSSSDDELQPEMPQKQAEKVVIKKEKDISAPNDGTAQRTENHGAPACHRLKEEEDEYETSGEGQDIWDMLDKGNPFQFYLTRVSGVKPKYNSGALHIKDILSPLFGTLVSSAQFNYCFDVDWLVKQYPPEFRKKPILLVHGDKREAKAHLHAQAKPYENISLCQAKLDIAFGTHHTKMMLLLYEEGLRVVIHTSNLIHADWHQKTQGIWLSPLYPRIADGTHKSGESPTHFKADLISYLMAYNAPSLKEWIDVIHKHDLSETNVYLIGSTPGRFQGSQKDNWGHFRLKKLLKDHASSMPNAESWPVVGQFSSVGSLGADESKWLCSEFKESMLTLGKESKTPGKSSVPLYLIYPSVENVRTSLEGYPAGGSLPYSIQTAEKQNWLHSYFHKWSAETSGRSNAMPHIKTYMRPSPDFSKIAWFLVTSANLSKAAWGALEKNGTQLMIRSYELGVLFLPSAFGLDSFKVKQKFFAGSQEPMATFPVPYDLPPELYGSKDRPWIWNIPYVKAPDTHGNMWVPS
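Tdp1 1 nM final; 15 min RT w/ cpd; substrate 15 nM, 5 min; beads 10 ug/ml, 10 min; AlphaScreen read. Neg ctrl: no enzyme.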
HepG2 viability – kills HepG2 cells in TGF-b inhibitor counter-screen; 410,000 tested, 0.76% active; AID 588856; Potency, µM (titrated, usually from 46.1 µM), without a hit: at the highest dose activity change, negative = cytotoxicity, usual class: cytotoxic; HepG2 CAGA-GFP viability, ATP luminescence, 18 h; note: potency is the fitted concentration of half-maximal effect
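CellTiter-Glo luminescence gave cytotoxicity after 18 hours at 37 degrees C. The cells were HepG2 CAGA-GFP in 1% FBS DMEM, stimulated with 500 pg/mL TGF-beta after compound addition. %Activity was normalised to no-cell wells (complete cell-killing) and DMSO (no toxicity), and curves were fitted and classified.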
DT40 TDP1 CPT – growth inhibition of DT40 Tdp1-/-;hTDP1 cells with camptothecin (screen for TDP1 inhibitors); chicken DT40 Tdp1-/-;hTDP1 cells + 20 nM CPT, ATP luminescence, 48 h; Potency, µM (doses to about 46.2 µM), without a hit: at the highest dose activity change, negative = growth inhibition, most hits filed as inhibitors; 420,000 tested, 12% active; note: potency is the fitted concentration of half-maximal effect; % is set by controls: 0 for no effect and ±100 for the full control effect; nearly all actives have a fitted effect of over 55% in size
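Chicken DT40 Tdp1-/- cells stably complemented with human TDP1 were seeded at 400 cells/well in medium containing 20 nM camptothecin, exposed to pin-transferred compounds, and grown at 37 °C for at least 48 hr. Viability was read as ATP luminescence.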
DT40 TDP1 no CPT – qHTS for Inhibitors of human tyrosyl-DNA phosphodiesterase 1 (TDP1): qHTS in cells in absence of CPT | DT40 Tdp1-/- hTDP1 cells, no CPT, ATP luminescence, 48 h | Potency, µM (highest dose often 46.2 µM), for the others: at the top dose activity change, negative = growth inhibition, actives largely listed as inhibitors | 420,000 tested, 15% active; note: potency is the fitted concentration of half-maximal effect; % is set by controls: 0 for no effect and ±100 for the full control effect; nearly all actives have a fitted effect of over 55% in size
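Readout: luminescence from CellTiter-Glo after 30 min in the dark at RT. Cells: DT40 Tdp1-/- with stable hTDP1, 400/well. Exposure: compounds alone, ≥48 hr, 37 °C.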
Active calls of the source: *; ? = inconclusive; nt = not tested or not shown; [ ] = dose if it differs, or a comment. Unless noted, calls come from the whole dose curve; as a rule, active = well fitted curve in the direction sought with a large enough effect; inconclusive = small, poorly fitted or top-dose-only effect, or another doubt; inactive = no such curve, though single readings can be large; an effect the other way counts as inactive or inconclusive.

SMILES | IL1B secr inh | TGFb SMAD3 inh | TDP1 inh | HepG2 viability | DT40 TDP1 CPT | DT40 TDP1 no CPT
Cc1cccc(CN2CCN(C3CN(Cc4cn(Cc5ccc(Cl)cc5)nn4)S(=O)(=O)C3)CC2)c1 (stereo not given) | -18.2 | nt | nt | nt | 18.4µM* | 20.6µM*
CC(CN1CCCCC1)OC(=O)C(C)(c1ccccc1)c1ccccc1 (stereo not given) | -19.6 | -3.5% | 2.3% | -40.5% | ? | 20.6µM*
O=C1NC[C@@H](CCCCN2C[C@H](Cc3ccccc3)N(CC3CCCCC3)C(=O)C2=O)N(CC2CCCCC2)C1=O | -27.1 | nt | nt | nt | -15.2% | -20.3%
Clc1ccc(SCCCCN2CCNCC2)cc1 | 0.0 | -18.6% | 0.0% | -41.4% | 20.6µM* | 18.4µM*
CC(=NN1CC(=O)NC1=O)c1ccc([N+](=O)[O-])o1 | 8.5 | 2.5% | nt | -7.0% | ? | 16.4µM*
Cc1ccc2c(c1)-n1c(nc3ccc(C)cc3c1=O)C(Cc1ccc(O)cc1)NC2=O (stereo not given) | nt | nt | 4.3% | nt | nt | nt
CCc1cc2c(nc1CC)CCN(CC/C(C)=N/OC[C@@H](O)[C@@H]1O[C@@H]3OC(C)(C)O[C@@H]3[C@H]1O)C2 | nt | nt | 7.9%[21 µM] | nt | nt | nt
Cc1nn(C)c(C)c1CNC(=O)c1nn2c(c1Cl)NC(c1cccs1)CC2C(F)(F)F (stereo not given) | 15.2 | ? | -1.0% | -15.9% | 16.4µM* | 9.2µM*
COc1cc(/C=C(\C#N)C(=O)NC2CCCCC2C)ccc1OS(=O)(=O)c1ccc(C)cc1 (stereo not given) | -102.8* | 20µM* | 2.6% | -82.5% | ? | 16.4µM*
Cc1nnc(N/N=C/c2cc(C)n(-c3ccc(F)cc3)c2C)n1N | 40.2 | 14.1µM* | 2.7% | -104.3% | 13µM* | 16.4µM*
CCN(CC)CCN(C(=O)c1ccc2c(c1)CCCC2)c1nc2cc(OC)c(OC)cc2s1 | -81.8* | -5.6% | 10.9% | -23.2% | 23.1µM* | -25.0%
CCn1c2c(c(=O)n3ncc(C(=O)Nc4ccc(C(=O)OC)cc4)c13)CN(Cc1ccc(OC)cc1)CC2 | nt | ? | 0.6% | -32.6% | ? | ?
COc1ccc(/C=C2\SC(=S)N(CCCC(=O)N3CCOCC3)C2=O)cc1 | -9.5 | -9.1% | nt | -27.2% | ? | ?
CCO[C@@H]1c2c(ccc3ccc(=O)oc23)OC(C)(C)[C@@H]1O | -2.4 | 13.9% | 1.0% | -20.5% | -0.7% | -7.4%
CN(C)S(=O)(=O)c1cccc(NC(=O)C2CCCN(C(=O)c3ccc(Cl)cc3)C2)c1 (stereo not given) | 35.0 | -23.3% | nt | -32.6% | ? | 14.6µM*
COc1cccc(/C=N/Nc2ccc(C(=O)O)cc2)c1O | 8.5 | ? | -6.9% | -15.5% | ? | 20.6µM*
O=C(COC(=O)c1cc(=O)[nH]c2ccc(Br)cc12)c1ccccc1 | 30.4 | -4.8% | 6.0% | 11.4% | 0.6% | -13.6%
O=C(NCc1ccc(F)cc1)c1ccc2c(c1)S(=O)(=O)c1ccccc1C2=O | -6.3 | 2.0% | nt | 6.9% | -26.3% | ?
CC(C)c1ccc(OCC(=O)NCC(c2ccc(Cl)cc2)N2CCOCC2)cc1 (stereo not given) | nt | ? | 0.5% | -26.3% | ? | 18.4µM*
O=C(O)c1cccc(Nc2c3ccccc3nc3ccccc23)c1 | -13.6 | -15.1% | 6.0% | -5.3% | ? | ?
C[C@@H]1CN(Cc2ccc3c(c2)CN(C(=O)CN2CCOc4ccccc4C2)CCO3)C[C@H](C)O1 | nt | nt | nt | nt | -3.9%[9.04 µM] | -22.8%
O=C(Nc1ccccc1F)c1ccc(Cn2nc(N3CCN(c4ccccc4)CC3)ccc2=O)o1 | nt | ? | 7.9% | -24.6% | 23.1µM* | 14.6µM*
C[C@H](CO)N1C[C@H](C)[C@@H](CN(C)S(=O)(=O)c2ccc(F)cc2)Oc2ccc(NC(=O)C3CCCCC3)cc2C1=O | -23.0 | -0.7% | 1.1% | 1.1% | ? | 16.4µM*
